The panel holds about 79,000 compounds, 15% with a hit somewhere; the sample as a whole holds those more often. Unmarked numbers belong to inactive results. Calls of active or inactive are those of the source. Cut-off read from the data, not from the text of the source: active = growth inhibition above about 70%; inactive = the rest.
Experiments:
[1] = NCI Yeast Anticancer Drug Screen. Data for the rad50 strain (AID 155);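 note: 0% = growth of vehicle-only cultures of the same strain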; conditions: S. cerevisiae rad50 strain growth inhibition; at 50.0 µM; active compounds read high
How it was run: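 Relative growth inhibition (compound vs vehicle) was measured in yeast with a defined repair-gene alteration.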

[2] = NCI Yeast Anticancer Drug Screen. Data for the mec2-1 strain (AID 157); conditions: S. cerevisiae mec2-1 strain, at 50.0 µM, active compounds read high
How it was run: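 mec2-1 yeast strain, carrying an alteration in DNA damage repair or cell cycle control, was exposed to compounds; growth inhibition was measured relative to vehicle-treated controls.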

[3] = NCI Yeast Anticancer Drug Screen. Data for the sgs1 mgt1 strain (AID 161);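 note: 0% = growth of cultures given vehicle only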; conditions: S. cerevisiae sgs1 mgt1 strain, at 50.0 µM, active compounds read high
How it was run: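 Percent growth inhibition was derived by comparing compound-exposed mutant yeast with vehicle-exposed cultures. The strain carries alterations in DNA damage repair.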

[4] = NCI Yeast Anticancer Drug Screen. Data for the cln2 rad14 strain (AID 165);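 note: 0% = growth equal to vehicle treated cultures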; conditions: S. cerevisiae cln2 rad14 strain, at 50.0 µM, active compounds read high
How it was run: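 Yeast carrying cln2 and rad14 alterations (cell cycle control and DNA damage repair) were exposed to compounds. Growth inhibition was measured against vehicle-treated controls.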

[5] = NCI Yeast Anticancer Drug Screen. Data for the bub3 strain (AID 167); conditions: S. cerevisiae bub3 mutant strain, at 50.0 µM, active compounds read high
How it was run: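 Screening used yeast with an engineered genetic alteration affecting cell cycle control. Compound-exposed cultures were compared with vehicle cultures, and reduced growth was taken as inhibition.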

[6] = NCI Yeast Anticancer Drug Screen. Data for the mlh1 rad18 strain (AID 175); conditions: S. cerevisiae mlh1 rad18 strain growth inhibition; at 50.0 µM; active compounds read high
How it was run: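 Growth inhibition of the yeast strain was measured after compound exposure and expressed relative to vehicle-treated controls. The strain carries defined defects in DNA damage repair.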

| SMILES | growth inhibition [1] | growth inhibition [2] | growth inhibition [3] | growth inhibition [4] | growth inhibition [5] | growth inhibition [6] |
| --- | --- | --- | --- | --- | --- | --- |
| CCOC(=O)c1c[nH]c2cc3c(cc2c1=O)CCS3 | -27.4% | -57% | -1.45% | 3.95% | 9% | -7.35% |
| COc1ccc(-c2c3c(n(C4OC(COC(C)=O)C(OC(C)=O)C(OC(C)=O)C4OC(C)=O)c(=S)c2C#N)CCC3)cc1 (stereo unspecified) | 28.8% | 35% | 43.3% | 32% | 46.8% | 20.9% |
| Cc1ccc2cccc(OC(=O)Nc3cc(Cl)c(Cl)cc3Cl)c2n1 | -5.7% | -17.8% | 4.5% | -4.8% | -14.2% | 3.9% |
| Cc1ccc2nc(N(C)C)nc(N)c2c1 | -7.95% | 2.05% | -5.45% | -7.85% | -8.3% | -6.2% |
| CCC1(CC)SCC(C)(O)NC1=O (stereo unspecified) | 1.95% | -12.5% | -7.15% | -35.4% | -10.6% | -4.75% |
| Nc1ccc(C(=O)O)cn1 | -20.4% | -11.1% | 29.6% | -34.5% | 9.95% | -0.45% |
| S=C(Nc1ccccc1)NC1SNC(=Nc2ccccc2)N1c1ccccc1 (stereo unspecified) | 98.2% (active) | 99.4% (active) | 98.8% (active) | 99.3% (active) | 99.3% (active) | 99% (active) |
| CCNc1ncnc2c1cnn2C1CCCCC1 | 5.3% | -7.15% | -5.85% | -35.9% | 0.5% | -2.5% |
| CC1CN(c2ccccc2)NC1=O (stereo unspecified) | 0.4% | -32.7% | 0.05% | 27.1% | -19.6% | -7.55% |
| CCCCCCCCCCCCCCCCCCCCCC | -28.1% | -26.1% | -8.7% | 0% | -25.9% | -18.1% |
| CCOC(=O)CC(CSCP(=O)(OCC)OCC)C(=O)OCC (stereo unspecified) | 5.15% | -1.35% | 13.2% | 3.4% | 9.55% | 16.2% |
| O=[N+]([O-])c1ccc(/C=C2/c3ccccc3-c3nc4ccccc4cc32)cc1 | 21.9% | -2.55% | -2.9% | -2.6% | 7.3% | 20.8% |
| CC(=O)Nc1ccc(C(C#N)C(C#N)c2ccccc2)cc1 (stereo unspecified) | -1.5% | 8.75% | -0.1% | -68.3% | 11.8% | -2.55% |
| N#CCc1nn(-c2ccccc2)c2ncn(N)c(=N)c12 | -8.45% | -14.8% | -9.6% | -22.2% | 6.2% | -12.2% |
| CC(=O)C(N=NC1CCC(S(=O)(=O)NB2N=CS2)CC1)C(=O)Nc1ccccc1C (stereo unspecified) | -32.2% | -1.05% | -5.9% | 16.5% | 9.35% | 15.4% |
| CCSCC1C(=O)C23C(O)C1CCC2C12COC3(O)C(O)C1C(C)(C)CCC2O (stereo unspecified) | 16.6% | 18.4% | 7.45% | 10.9% | 2.4% | 7.05% |
| C=CCCCCCCCCC(=O)NCC1CCCCO1 (stereo unspecified) | 2.8% | -0.5% | 67.6% | -1.35% | 10.1% | 58.1% |
| Oc1c(Cl)cc(N=Cc2ccc(N(CCCCl)CCCCl)cc2)cc1Cl | 92.6% (active) | 14.7% | 94.8% (active) | 92% (active) | -13.6% | 80% (active) |
| COC1=CC(=O)c2ccc(C(C)C)cc2C1(C)C1=NC(C)(C)CO1 (stereo unspecified) | -1.55% | -14.4% | -0.85% | 16.8% | -6.45% | -9.8% |
| Cc1cc(Br)cc(Cl)c1O | -22.1% | -7.9% | 6.55% | -11.2% | -30.2% | -12.4% |
| CSc1nc(N(C)C)c2[nH]ncc2n1 | 5.25% | -0.5% | -3.6% | -10.6% | 19.7% | 3.25% |

| SMILES | growth inhibition [1] | growth inhibition [2] | growth inhibition [3] | growth inhibition [4] | growth inhibition [5] | growth inhibition [6] |
| --- | --- | --- | --- | --- | --- | --- |
| COC(=O)c1ccc(SCCC2(COS(C)(=O)=O)OCCO2)cc1 | 18.6% | -16.9% | 1.35% | 18.7% | 1.4% | -4.1% |
| COCCCNC(=O)CC(=O)NCCCOC | 13.4% | -2.3% | 24.8% | 6.55% | 5% | 29.4% |
| CSCCOC(=O)C1C2CCC(O2)C1C(=O)O (stereo unspecified) | 11.1% | 10.6% | 1.55% | 9.25% | -0.6% | 17.6% |
| Cc1ccc(S(=O)(=O)N/N=C(\C(=O)c2ccccc2)c2ccccc2)cc1 | 45% | 18.2% | 39.4% | 28.1% | 23.6% | 36.6% |
| NC(=O)c1[nH]c(N=Nc2ccc(S(N)(=O)=O)cc2)nc1N | 28.6% | 13.6% | 15% | -5.1% | -15.7% | 17.9% |
| C[C@H]1C(=O)c2c(cc(O)c(C3OC(CO)C(O)C(O)C3O)c2O)OC1c1ccc(O)c(O)c1 (stereo partly specified) | 2.65% | -18.6% | -16.8% | 8.45% | -0.25% | 12.6% |
| CC(=O)COc1ccccc1[N+](=O)[O-] | 9.65% | 0% | 8.15% | 8.95% | 1.3% | 15.8% |
| CC(=O)OC1CC2CC1C1CC=CC21 (stereo unspecified) | 35.2% | -2% | -0.4% | 34.1% | 2.4% | 14.4% |
| CCCCOC(=O)CNC(=O)c1ccc(C)c(OCc2ccccc2)c1[N+](=O)[O-] | 0.5% | -6.1% | 6.1% | -19.6% | 20.9% | -17.6% |
| N#CCCBr | 23.9% | 0.15% | 7.45% | -22.6% | 15.7% | 31.1% |
| OCc1c(-c2ccc(Cl)cc2)c(-c2ccc(Cl)cc2)c2n1CCC2 | -0.65% | -18% | 1.3% | 90.4% (active) | -2.35% | -6.85% |
| N#CC(C(N)=O)C(CC(=O)c1ccccc1)c1ccccc1 (stereo unspecified) | -7.65% | -3.1% | 13.3% | 15.9% | 19.2% | -2.05% |
| CSc1ccc(NC(=O)c2cccc([N+](=O)[O-])c2C(=O)O)cc1 | 5.05% | 8.25% | 13.2% | -6.35% | 15.2% | 1.6% |
| CCC(C)CCC(C)(O)CC (stereo unspecified) | 9.7% | -9.9% | -5.4% | -43.1% | 16.2% | 1.35% |
| COc1ccccc1NC(=O)Nc1ccccc1 | 1.9% | -4.3% | 3.7% | -23.5% | -4.65% | 0.3% |
| COc1cccc2c1[C@]1(O)C(O)CCCC21 (stereo partly specified) | -43.6% | -6.6% | -60.6% | 5.95% | -31.9% | -35.7% |
| OCC1COc2cc(Cl)c(Cl)cc2O1 (stereo unspecified) | 47.8% | 9.65% | 33.3% | 15% | 36.9% | 50.2% |
| Cc1ccc(S(=O)(=O)Nc2ccc(C(=O)NC(CCC(=O)O)C(=O)O)cc2)cc1 (stereo unspecified) | 3.3% | 2.95% | -8.05% | -2.45% | -1.5% | 13.7% |
| NC(=O)c1ccc(Cl)cc1 | 33% | 14.2% | 15.5% | 14.4% | -0.6% | 2% |
| C[N+](C)(N)CCS(N)(=O)=O | 0.15% | -9.8% | 5.6% | -22.4% | 26.7% | 0.5% |

Reference: PubChem BioAssay (NCI)
